Results on 26 compounds are retold here after ChEMBL document CHEMBL1157539, “Thousands of chemical starting points for antimalarial lead identification” (Nature, 2010).

This test has as its system Plasmodium falciparum. Put plainly: GSK_TCMDC: Inhibition of Plasmodium falciparum 3D7 in whole red blood cells, using parasite LDH activity as an index of growth. Test compounds present at 2uM. Format: functional.
As a reminder, the Inhibition is the share of the control response that was lost under treatment. Lower therefore signals little suppression. `CCCCCn1c(Sc2ccc(C#N)c([N+](=O)[O-])c2)nnc1-c1ccccc1` showed an Inhibition of 93%.
On to `O=C(/C=C/c1ccc(Cl)cc1)NCCCCCN1CCCN(C(=O)Nc2cccc(Cl)c2)CC1`, for which the Inhibition was found to be 85%.
The compound `Oc1ccc(-c2cncc(NCc3ccc(F)c(F)c3)c2)cc1` had an Inhibition of 95%.
As for `Cl.O=C(NCCCCN1CCC(c2ccc3c(c2O)CCCC3)CC1)c1ccc(NC(=O)c2ccc(Cl)cc2)cc1`, the figure is 100%; as for `COc1ccc(C(=O)O)cc1OCc1ccccc1`, 99%.
The value for `COc1ccc(-c2nc(NC(=O)Cc3ccc4c(c3)OCCO4)sc2C)cc1` was 100%; that for `CN(C)C(=O)CC(=O)NCc1cccc(Cl)c1` was 99%.
The value for `NC(=O)c1ccsc1NC(=O)CNC(c1ccccc1)c1ccc(Cl)cc1` (stereo unspecified) was 83%; that for `COc1ccc(CCN(C)CCOc2ccc(NC(=O)c3ccc([N+](=O)[O-])c4c(=O)c5ccccc5[nH]c34)cc2)cc1OC` was 91%; that for `O=C(Nc1ccc2c(c1)CCN2C1CCN(Cc2cccc(C(F)(F)F)c2)C1)c1ccco1` (stereo unspecified) was 95%.
`COc1ccc(-c2nc(NC(=O)CS(=O)(=O)c3ccc(C)cc3)sc2C)cc1` yielded an Inhibition of 100%.
For `CC(C)CN(C)Cc1ccc(-c2ccc(-c3nc4ccccc4[nH]3)s2)cc1`, the Inhibition is 97%.
As for `COc1ccc2nc(N(CCCn3ccnc3)C(=O)C=Cc3cccs3)sc2c1.Cl`, the figure is 92%; as for `COc1ccc(Nc2nccc(N3CCC(NC(=O)Nc4ccc5c(c4)OCO5)C3)n2)cc1` (stereo unspecified), 98%.
As for `CCc1cc2c(Sc3nnc(N)s3)ncnc2s1`, the figure is 99%; as for `CC(=O)N1N=C(c2[nH]c3ccc(Br)cc3c2C)OC1c1ccccc1` (stereo unspecified), 86%; as for `CN1CCN(CCCN(Cc2csc(-c3ccc(CNCc4ccccc4)cc3)n2)C(=O)Nc2cccc(Cl)c2)CC1.O=C(O)C(F)(F)F`, 100%.
As to `COc1ccccc1NC(=O)Nc1cccc(-c2cccc(-c3nc4cccc(C)c4[nH]3)c2)c1`, the Inhibition is given as 100%.
`COc1ccccc1-c1ccc(CNC(=O)C(CN2CCN(C)CC2)c2ccccc2)cc1` (stereo unspecified): the Inhibition amounted to 90%.
As for `O=C(O)C(F)(F)F.c1cc(CNC2CCCC2)cc(-c2ccc(CNc3ccc4ncccc4c3)cc2)c1`, the figure is 98%; as for `COc1cc(CC2c3cc(O)c(Cl)cc3CCN2C)c(OC)cc1C.Cl` (stereo unspecified), 99%.
As for `CCOC(=O)c1ccc(NC(=O)Nc2ccc(-c3ccc(-c4nc5cc(C(F)(F)F)ccc5[nH]4)cc3)cc2)cc1`, the figure is 100%; as for `CC1=C(C(=O)Nc2cc3cn[nH]c3cc2F)C(c2ccc(Cl)c(NS(C)(=O)=O)c2)CC(=O)N1` (stereo unspecified), 88%.
As for `CCOc1ccc(Br)cc1/C=C/C(=O)Nc1ccc2c(c1)CCCN(C)C2.O=C(O)C(F)(F)F`, the figure is 90%.
Consider `CCC(Nc1noc(-c2c(-c3ccccc3)noc2C)n1)c1ccccc1` (stereo unspecified), for which the Inhibition was found to be 99%.
The value for `C#CCOc1ccccc1CN1CCC(N2CCc3cc(NC(=O)c4cc(C)on4)ccc32)C1` (stereo unspecified) was 95%.
